From PubChem BioAssay
The entries come from a sample that favours hits as a whole.
TcdB GH inh = TcdB glycohydrolase inhibition. inhibition, % at 9.99 µM. TcdB glycohydrolase enzymatic assay, plate reader. P18177. actives 0.24% (n = 350,000); in the data active means inhibition above about 10%
Anthrax LF inh2 = blocks Bacillus anthracis lethal factor protease; P15917; multiplex microsphere protease cleavage assay, LF; inhibition, % at 10 µM; actives 0.12% (n = 360,000); AID 588501; further: plate controls were buffer without enzyme for full effect and enzyme alone for no effect
BoNT-F LC inh = BoNT F light chain protease inhibition; Multiplex microsphere protease cleavage assay, flow cytometry; inhibition, % at 10 µM; actives 0.22% (n = 360,000); AID 588497; in the data active means inhibition above about 35%, passing the limit was not always enough; inconclusive means no clear call, values can overlap the other calls; further: plate controls were buffer without enzyme for full effect and enzyme alone for no effect
BoNT A protease = inhibitors of Botulinum neurotoxin A light chain protease. multiplex microsphere protease substrate cleavage, flow cytometry. inhibition, % at 10 µM. actives 0.17% (n = 360,000). AID 588499; further: plate controls were buffer without enzyme for full effect and enzyme alone for no effect
Autofluor counter = flagged as autofluorescent in microsphere protease counterscreen. compound autofluorescence counterscreen, microsphere flow cytometry; active compounds read high. fluorescence intensity (test concentration not listed). actives 3.1% (n = 360,000). AID 624483; in the data active means fluorescence intensity above about 16000; inconclusive means no clear call, values can overlap the other calls
Numbers without * were called inactive; ? = inconclusive; · = no result shown. Unless noted, no stated cut-off is given here; in the data, active means inhibition above about 30%; inconclusive means no clear call, values can overlap the other calls; inactive means below that.

SMILES	TcdB GH inh	Anthrax LF inh2	BoNT-F LC inh	BoNT A protease	Autofluor counter
CCCCC(=O)Nc1ccc2oc(-c3ccncc3)nc2c1	·	5.5	3.9	-0.9	6848
O=C(Nc1ccccc1F)N1C[C@H]2[C@@H](c3ccccc31)[C@H](CO)N2C(=O)c1ccccc1F	1.6	·	·	·	·
C[C@@H]1CN([C@@H](C)CO)C(=O)Cc2cc(NC(=O)C3CCCCC3)ccc2O[C@@H]1CN(C)C(=O)NC1CCCCC1	-0.2	·	·	·	·
CN(Cc1ccccc1)c1nc2c(c(=O)[nH]c(=O)n2C)n1Cc1ccccc1Cl	·	-3.8	-0.7	?	22859*
CC(C)OC(=O)CSc1nnc(-c2cnccn2)n1Cc1ccco1	·	2.5	2.7	0.0	3271
CCC(=O)NC(c1ccc([N+](=O)[O-])cc1)c1c(O)ccc2ccccc12 (stereo unspecified)	·	-2.9	-5.3	?	24260*
Cc1ccc(F)cc1NC(=O)C1CCCN(c2ncccn2)C1 (stereo unspecified)	0.3	-2.3	-1.5	-0.2	20027*
Cc1c([N+](=O)[O-])c(C(=O)N2CCCC2)nn1C	1.6	-12.2	-0.8	1.1	22515*
O=C(c1cc2cc([N+](=O)[O-])ccc2oc1=O)N1CCN(c2ncccn2)CC1	·	-2.0	37.8*	5.5	7793
CCOc1cc(NC(=O)c2ccco2)c(OCC)cc1NC(=O)CCC(=O)NCc1cccnc1	·	-2.6	0.5	1.5	19666*
O=c1[nH]c(N/N=C/c2ccccc2)nc2ccccc12	·	-4.5	-3.1	-2.0	16682*
N#Cc1c2c(nc(N)c1-c1ccccc1)CCCCC2	·	0.6	5.4	0.0	2670
COc1ccccc1C1=NNC(=NCc2ccccc2)SC1	10.1*	2.4	-7.9	-0.5	3265
CCOc1ccc(/C=N/n2nnnc2N)cc1O	19.0*	-10.6	0.0	-0.3	6085
Clc1cccc(N2CCNCC2)c1Cl	·	-0.4	-2.9	1.0	19873*
CC(=O)N(Cc1ccco1)C1(C(=O)NC2CCCC2)CCCCC1	·	1.3	-4.1	1.0	8295
O=C([C@@H]1[C@@H](CO)[C@@H]2Cn3c(ccc(-c4cccnc4)c3=O)[C@H]1N2Cc1ccncc1)N1CCOCC1	-0.1	·	·	·	·
CCCCCn1c(=O)c(C(=O)c2ccccc2)nc2ccccc21	1.0	-11.9	2.7	?	18403*
CCOc1ccc(/C(O)=C2/C(=O)C(=O)N(CCOCCO)C2c2ccc(F)cc2)cc1 (stereo unspecified)	·	0.2	-10.3	0.3	3044
O=C(c1cc2ccccc2oc1=O)N1CCN(C(=O)C2CCCO2)CC1 (stereo unspecified)	-1.3	-4.5	-7.4	-8.2	25648*
COCC(=O)N1C[C@H](C)[C@H](OC)CN(C)C(=O)c2ccc(NC(=O)c3cc(C)on3)cc2OC[C@H]1C	0.2	·	·	·	·
C=CCn1c(SCc2nc3ccccc3[nH]2)nnc1-c1cccc(OC)c1	·	5.6	2.5	0.7	22532*
Cc1noc(C)c1NC(=O)Nc1ccc2c(c1)CC(=O)N([C@@H](C)CO)C[C@H](C)[C@H](CN(C)C(=O)Nc1c(C)noc1C)O2	-5.6	·	·	·	·
Cc1ccc(NC(=O)c2cc(=O)c3ccccc3o2)cc1	·	-9.1	4.3	2.7	21364*
Cc1cc(C)n(-c2ccc(C(=O)OCC(=O)Nc3ccc(Cl)c(S(=O)(=O)N(C)C)c3)cc2)n1	-0.7	-1.9	-7.4	?	25627*
SMILES	TcdB GH inh	Anthrax LF inh2	BoNT-F LC inh	BoNT A protease	Autofluor counter
Cc1ccc(NC2=NC(c3ccccc3)n3c(nc(C)cc3=O)N2)c(C)c1 (stereo unspecified)	·	-2.4	-1.3	0.3	22223*
COc1ccc(CCN2C(=O)[C@@]3(Cc4ccccc42)c2ccccc2C(=O)N(C2CCCCC2)[C@H]3c2ccc(CO)cc2)cc1	-0.2	·	·	·	·
CCOC(=O)c1cc(NC(=O)N(C(C)C)C2CCCCC2)c(C)nc1C	1.6	-6.4	-0.3	0.6	2869
CC1CCN(C(=O)C2c3ccccc3C(=O)N3CCc4ccccc4C23)CC1 (stereo unspecified)	·	-0.2	0.8	2.6	22497*
Cc1noc(C)c1S(=O)(=O)Nc1ccc2c(c1)CC(=O)N([C@@H](C)CO)C[C@H](C)[C@H](CN(C)Cc1ccc3c(c1)OCO3)O2	-0.7	·	·	·	·
CCCOc1ccccc1N1C(=O)CC(N2CCOCC2)C1=O (stereo unspecified)	·	-2.7	-4.1	-0.5	23760*
Cc1ccc(S(=O)(=O)N(C)C[C@H]2Oc3ccc(NC(=O)Cc4ccccc4)cc3C(=O)N([C@@H](C)CO)C[C@@H]2C)cc1	0.4	·	·	·	·
Cc1ccc(-c2noc(CSc3nnc(Cc4cccs4)n3-c3ccccc3)n2)cc1	1.1	1.3	-0.3	-1.0	6099
Cc1ccc2c(c1)-c1c(cnn1CC(=O)N(Cc1ccco1)C1CCCCC1)CO2	0.7	-4.5	-7.9	-0.9	5868
Cc1oc(C(=O)O)cc1COc1ccc2c3c(c(=O)oc2c1C)CCC3	·	0.2	-4.9	-0.4	16185*
CC(CC(=O)NC1CCSC1=O)c1ccccc1 (stereo unspecified)	·	-2.5	-13.3	-2.2	11715
CC(C)(C)c1nc(NCCN2CCOCC2)c2nnn(Cc3ccccc3Cl)c2n1	0.2	-2.3	-1.4	-0.5	23490*
COCCCNC(=S)NNC(=O)c1cccnc1	·	-1.7	-1.8	0.1	20168*
CC(=O)Nc1ccc(S(=O)(=O)NCc2ccc(C)cc2)cc1	·	-0.4	3.4	0.0	4322
O=C(Cc1ccccn1)N[C@H]1CC[C@@H](CCn2cc(-c3cccnc3)nn2)O[C@@H]1CO	-0.2	·	·	·	·
C[C@@H]1CCCCO[C@H](CN(C)C(=O)Nc2ccc3c(c2)OCO3)[C@H](C)CN([C@H](C)CO)C(=O)c2cc(NS(=O)(=O)c3ccccc3)ccc2O1	0.1	·	·	·	·
O=c1ccc2ccc(O)cc2o1	-0.5	4.7	-1.1	-0.2	5099
c1ccc(CCCN2CCN(CCOC(c3ccccc3)c3ccccc3)CC2)cc1	2.0	-1.0	2.0	-0.4	5680
C[C@H]1CN([C@@H](C)CO)C(=O)c2cc(NC(=O)Cn3cnnn3)ccc2O[C@H]1CN(C)CC1CC1	-6.1	·	·	·	·
C[C@H](CO)N1C[C@H](C)[C@@H](CN(C)Cc2ccc(Oc3ccccc3)cc2)Oc2ccc(NS(C)(=O)=O)cc2CC1=O	0.3	·	·	·	·
COc1ccc(-c2ccc(C3[C@H]4CNC[C@@H]3N4C(=O)Nc3ccc4c(c3)OCO4)cc2)cc1 (stereo partly specified)	-1.2	·	·	·	·
CCOc1ccc(NC(=O)CSCc2cnn(-c3ccccc3)c2-n2cccc2)cc1	·	-1.7	-1.2	1.2	19959*
COc1ccc(N2C(=O)CCC(C(C)=O)=C2C)cc1	·	-2.3	1.3	?	22405*
